# Screening results deposited in PubChem BioAssay by National Center for Advancing Translational Sciences (NCATS).
# HEK293 tox – cytotoxicity in counter-screen for GLP-1R inverse agonists | HEK293 cAMP-luciferase reporter cells, luminescence, 24 h | Potency, µM (titrated, usually from 38.3 µM), for inactives: at the top dose activity change, negative = inhibition, usual class: inhibitors | 410,000 tested, 0.13% active | AID 624418;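 further: loss of luciferase light is scored as toxicity; potency means the concentration at half of the fitted maximal effect; on the % scale 0 is the no-effect control and ±100 the full control effect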
#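 Cells in DMEM/10% Nu serum/1% pen-strep, 1536-well format. Pre-incubated 12 h, dosed with 23 nL compound, incubated a further 24 h. Luciferase detection, 12 min at room temp, luminescence.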
# ClpP mod – qHTS Assay for Activators of ClpP | purified B. subtilis ClpP, FRET peptide cleavage, 20 min | Potency, µM (doses to about 57.5 µM), for inactives: at the top dose activity change, negative = active | 340,000 tested, 1.9% active | AID 651965, 2013; active means well fitted falling curve with a large enough effect; inconclusive means small, poorly fitted or top-dose-only effect; inactive means no such curve, though single readings can be large or run the other way; further: potency means the concentration at half of the fitted maximal effect; the source files actives as falling curves though it sought activators and does not explain the sign; nearly all actives have a fitted effect of over 65% in size
# Target sequence (P80244 whole entry, looked up): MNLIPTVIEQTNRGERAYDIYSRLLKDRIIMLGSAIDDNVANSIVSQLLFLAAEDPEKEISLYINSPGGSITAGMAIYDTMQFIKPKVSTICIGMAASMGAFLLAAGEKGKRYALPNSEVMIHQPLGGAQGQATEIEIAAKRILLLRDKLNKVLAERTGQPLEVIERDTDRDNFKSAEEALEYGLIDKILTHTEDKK
#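 Buffer: 100 mM Tris/HCl pH8, 100 mM KCl, 0.05% low protease BSA, 2.5% glycerol, 0.01% Tween-20. ClpP 10 microg/mL final; 20 min RT; delta FRET normalized to ADEP and DMSO controls.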
# D3 antag – antagonists of human D3 dopamine receptor; P35462; D3R cells, DiscoveRx beta-arrestin luminescence, antagonist mode; stronger effect = lower value; max response, negative = inhibition, %; 360,000 tested, 2.5% active; AID 652054; in the data active means max response below about -50%; inconclusive means no clear call, values can overlap the other calls; further: on the % scale 0 is the no-effect control and ±100 the full control effect
# Target sequence (P35462 whole entry, looked up): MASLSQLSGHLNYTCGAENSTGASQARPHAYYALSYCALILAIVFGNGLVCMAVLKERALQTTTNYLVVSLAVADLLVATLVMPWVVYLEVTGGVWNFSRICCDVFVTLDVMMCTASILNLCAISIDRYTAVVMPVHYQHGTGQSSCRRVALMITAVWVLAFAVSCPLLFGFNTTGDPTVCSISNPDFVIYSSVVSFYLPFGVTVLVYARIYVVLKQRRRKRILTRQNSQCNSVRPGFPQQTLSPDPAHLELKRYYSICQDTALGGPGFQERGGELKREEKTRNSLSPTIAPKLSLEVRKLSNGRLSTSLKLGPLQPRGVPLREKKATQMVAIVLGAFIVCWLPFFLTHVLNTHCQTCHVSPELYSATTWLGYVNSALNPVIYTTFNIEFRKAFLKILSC
#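 Cells plated overnight at 1500 cells/well, then exposed to library compounds with dopamine controls for 90 minutes at 37 degrees C. DiscoveRx reagent added for 30–60 minutes at room temperature; luminescence read, quantitative HTS format.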
# GLP1R ag – agonists of human GLP-1 receptor. P43220. HEK293 GLP-1R CRE-luciferase, luminescence, 4-6 h; cells express a hypersensitive GLP-1R form. Potency, µM (doses to about 45.6 µM), for the others: at the highest dose activation, hits mostly activators. 380,000 tested, 0.007% active; further: potency means the concentration at half of the fitted maximal effect; % of control where 0% means no effect
# GLP1R inv ag – inverse agonists of human GLP-1 receptor; Potency, µM (highest dose often 38.3 µM), without a hit: at the highest dose activity change, negative = inhibition, actives largely listed as inhibitors; AID 624417; 410,000 tested, 1.6% active; HEK293 GLP-1R CRE-luciferase, luminescence, 24 h; GLP-1R form is constitutively active; further: potency means the concentration at half of the fitted maximal effect; on the % scale 0 is the no-effect control and ±100 the full control effect; nearly all actives have a fitted effect of over 55% in size
#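 Readout was luciferase luminescence, measured 12 min after detection reagent at room temperature. Beforehand, GLP-1R reporter HEK293 cells had sat 12 h, then received compounds for 24 hr at 37 deg C.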
# DRD3 agonist – activates the human D3 dopamine receptor | P35462 | D3R DiscoveRx beta-arrestin cells, luminescence, 90 min | max activation, % | 410,000 tested, 0.58% active; in the data active means max activation above about 30%; further: 0% is about no effect
#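 Agonist mode: compounds and dopamine controls were applied to plated cells for 90 min at 37 degrees C after an overnight attachment at 1500 cells/well. Luminescent read-out followed 30 - 60 minutes at room temperature with DiscoveRx detection reagent.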
# Numbers without * were called inactive; u = inconclusive; x = no result shown. In the library only some 5.7% were active in any assay of this set; here they are far more common. Unless noted, the call rests on the fitted dose curve; in most records, active means well fitted curve in the direction sought with a large enough effect; inconclusive means small, poorly fitted or top-dose-only effect, or another doubt; inactive means no such curve, though single readings can be large; an effect the other way counts as inactive or inconclusive.
SMILES,HEK293 tox,ClpP mod,D3 antag,GLP1R ag,GLP1R inv ag,DRD3 agonist
CCOC(=O)c1c(/N=C/c2cc(C)ccc2O)sc2c1CCN(C)C2,1%,-1%,-54*,3%,6%,-35
Cc1cc(C(=O)NC2CCCc3c2cnn3-c2ccc(C(C)(C)C)cc2)nn1C (centres undefined),0%,-1%,14,0%,u,4
CCS(=O)(=O)N1CC(=O)N(c2ccc(Cl)cc2C)C(C)(C(=O)NC2CCCCC2)C1 (centres undefined),5%,0%,x,x,4%,1
Clc1ccc(-c2nnc(Sc3nc4ccccc4o3)c3ccccc23)cc1,23%,0%,u,7%,9%,-22
CCOc1ccc(C(=O)OCC(=O)N(Cc2ccccc2)Cc2ccccc2)cc1OC,-10%,-8%,0,5%,10µM*,-4
CCC(C)[C@H]1COCCS(=O)(=O)N1Cc1ccccc1F (some centres undefined),-15%,-1%,-1,-1%,u,-14
O=C(Nc1ccc2oc(-c3cccnc3)nc2c1)c1ccc(-c2cccc(Cl)c2)o1,1%,4%,x,x,4%,-1
O=C(CNC(=O)c1cccs1)N/N=C/c1c(F)cccc1Cl,8%,-6%,-51*,-7%,21%,-19
CCCN1C(=O)/C(=c2\sc3nc(=O)c(Cc4ccc(C)cc4)nn3c2=O)c2ccccc21,0%,x,5,-3%,-20%,-12
COc1ccccc1NS(=O)(=O)c1cccc(C(=O)NC2CCN(Cc3ccccc3)CC2)c1,-4%,x,-95*,9%,u,-24
CCO[C@@H]1OC(C(=O)N2CCOCC2)=C[C@H](c2ccccc2)[C@H]1CCCO,2%,2%,-65*,-6%,10%,-1
CC(C)C1Cc2c(sc3c2c(=O)n(Cc2ccccc2)c2nncn32)CO1 (centres undefined),1%,-1%,-53*,-1%,28%,-12
Cc1occc1C(=O)N/N=C/c1sc(N2CCOCC2)nc1-c1ccccc1,18%,-3%,-54*,-6%,5%,5
COc1ccc(CCC(=O)Nc2ccc(-c3noc(-c4ccc(OC)c(OC)c4)n3)cc2)cc1,-1%,u,48,2%,5%,26
CCCS(=O)(=O)c1nc(S(=O)(=O)c2ccc(C)cc2)c(N(C)Cc2ccccc2)s1,-14%,-1%,x,x,u,-16
COc1ccc(-c2nc(CS(=O)CC(=O)NCCCN3CC(C)CC(C)C3)c(C)o2)cc1OC (centres undefined),5%,28µM*,u,-8%,0%,2
Cc1ccc(C)c(C(=O)N2CCC(c3nc4c(nnn4Cc4ccccc4)c(=O)[nH]3)CC2)c1,-9%,2%,x,x,u,-1
Cc1[nH]n2c(=O)c(C#N)c(-c3ccccc3)nc2c1-c1ccccc1,-9%,0%,-60*,-3%,u,0
CCc1ccc2occ(CC(=O)Nc3sc4c(c3C(=O)OC)CCC4)c2c1,-1%,u,x,x,u,10
O=C(c1ccc(Cl)cc1)N1CCC(C(=O)N2CCCc3ccccc32)CC1,-22%,32µM*,19,-6%,-36%,4
COc1cc(C=CC(=O)OCC=Cc2ccc3c(c2)OCO3)cc(OC)c1OC,-10%,28µM*,-3,4%,5%,-8
COCCCNC(=O)CCCn1c(=O)c2ccccc2n(CC(=O)Nc2ccc(C)cc2Cl)c1=O,-2%,-14%,x,0%,-7%,-10
CCCn1c(-c2ccc(OC)cc2)nc2nc3ccccc3nc21,4%,28µM*,18,5%,45%,7
O=C(Cc1ccccc1[N+](=O)[O-])NCc1ccc2c(c1)OCO2,-6%,32µM*,15,-1%,1%,0
OC(COCC1COc2ccccc2O1)CN1CCc2ccccc2C1 (centres undefined),-15%,2%,14,-4%,10µM*,-1
SMILES,HEK293 tox,ClpP mod,D3 antag,GLP1R ag,GLP1R inv ag,DRD3 agonist
C1CCN(c2nc3nonc3nc2N2CCCCC2)CC1,2%,2%,5,-9%,5%,17
CC(=O)N(c1ccc(Cl)cc1)c1cn(C(C)=O)c2ccccc12,-1%,x,-2,0%,u,10
CC(C1SC(=S)NC1=O)C1SC(=S)NC1=O (centres undefined),-2%,0%,2,-3%,-9%,-2
COc1ccc(/C=N/OCC(=O)Nc2cc(C)on2)cc1OC,5%,0%,18,u,43%,30*
CC(=O)N1CCCc2ccc(NC(=O)c3ccc(OC(C)C)cc3)cc21,1%,-1%,x,x,29%,3
COc1ccc(-n2cc(C(=O)Oc3cc(C)cc(C)c3)c3ccccc3c2=O)cc1,1%,-3%,x,x,7%,-11
COc1ccc(S(=O)(=O)Nc2ccc3oc4c(c3c2)C(=O)CC(C)(C)C4)cc1,-8%,-2%,x,-2%,-22%,-3
Nc1c(NC/C=C\COc2cc(CN3CCCCC3)ccn2)c(=O)c1=O,x,x,x,4%,x,-19
COc1cc(C(=O)Nc2cc(C)ccc2C)ccc1OCc1c(C)noc1C,0%,x,-20,17%,0%,-4
CN(C)S(=O)(=O)c1ccc(Cl)c(NC(=O)CN2CCc3ccccc3C2)c1,0%,x,2,21%,u,74*
C=CCn1c(=O)c2c(nc3n2CC(C)CN3c2cccc(OC)c2)n(C)c1=O (centres undefined),3%,-11%,-69*,1%,1%,-10
CC1CC2=C(C(=O)O1)C(c1ccc(Cl)cc1)Nc1ccccc1N2 (centres undefined),0%,-1%,-52*,0%,-31%,-4
COc1cc2cc(C(=O)O)[nH]c2c(OC)c1OC,-8%,28µM*,-19,-4%,12%,-21
COC(=O)[C@@]12C[C@@H](CC(=O)NCCCN3CCCC3=O)C(=O)N(CCc3ccc(OC)c(OC)c3)C1=CCC(C)(C)C2,4%,0%,1,x,20%,-1
CC(NCc1ccc(-c2ccccc2)cc1)C(O)c1ccccc1 (centres undefined),u,-1%,4,-5%,7.9µM*,-8
CN1CCN(CCNC(=O)c2ccc3nc(-c4ccc(F)cc4)c(-c4ccc(F)cc4)nc3c2)CC1,u,4%,-1,18%,5.6µM*,3
Cc1cc(C)c(OCCCCN2CCC(C)CC2)c(Br)c1,u,0%,u,-3%,u,-38
C[C@@H]1[C@H](c2ccccc2)OCCS(=O)(=O)N1Cc1cccc(C(F)(F)F)c1,x,-1%,x,x,x,x
